Measurements reported in PubChem BioAssay (EPA / NIEHS).
“And” between values parts separate entries of the source, which are not always exact repeats. Equal entries are not always repeated. Inconclusive results are not listed. The source made the active and inactive calls. Rule for the calls: active = hit-call score of the fitted dose curve at least 0.9, where 1 is the maximum; inconclusive = response in the unintended direction; inactive = score below 0.9.

Tests used:
[1] = target: human Neurotensin Receptor (NTS), NTSR1 (gene 4923) (UniProt P30989); assay: NVS_GPCR_hNTS: NovaScreen (NVS) G Protein-Coupled Receptor Assay for human Neurotensin Receptor (NTS) (AID 2283279)
How it was run: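 Compounds competed with a radiolabelled ligand for binding to CHO-derived human neurotensin receptor; bound signal counted after filtration, 1 h. Screened first at a single concentration of 25 uM in duplicate, then concentration series to 50 uM maximum for actives.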

[2] = target: human Opioid Receptor Delta 1 (Opiate D1), OPRD1 (gene 4985) (UniProt P41143); assay: NVS_GPCR_hOpiate_D1: NovaScreen (NVS) G Protein-Coupled Receptor Assay for human Opioid Receptor Delta 1 (Opiate D1) (AID 2283280)
How it was run: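 Membrane preparations from CHO cells bearing the human receptor were incubated 1 h with test chemical, and bound radioligand was counted after filtration. Actives from 25 uM duplicate screening were retested in concentration-response.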

[3] = target: human Thromboxane A2 Receptor (TXA2), TBXA2R (gene 6915) (UniProt P21731); assay: NVS_GPCR_hTXA2: NovaScreen (NVS) G Protein-Coupled Receptor Assay for human Thromboxane A2 Receptor (TXA2) (AID 2283282);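 note: actives reduce bound radioligand signal relative to DMSO baseline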
How it was run: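 Cell-free radioligand binding with human platelet-derived receptor; 1 h after dosing, filter-based scintillation counting, loss of signal vs DMSO. Primary screen in duplicate at 25 uM.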

[4] = target: human Neurokinin, NK2 Receptor, TACR2 (gene 6865) (UniProt P21452); assay: NVS_GPCR_hNK2: NovaScreen (NVS) G Protein-Coupled Receptor Assay for human Neurokinin, NK2 Receptor (AID 2283278);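 note: actives reduce bound radioligand signal relative to DMSO baseline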
How it was run: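 Test chemicals displace a radioligand from receptor prepared from CHO cells in a cell-free format, read after 4 hours by scintillation counting on filters. Screening starts at 25 uM in duplicate, and active chemicals then go to concentration series.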

[5] = target: mouse Cholecystokinin, CCK1 Receptor (CCKA), Cckar (gene 12425) (UniProt O08786); assay: NVS_GPCR_mCCKAPeripheral: NovaScreen (NVS) G Protein-Coupled Receptor Assay for mouse Cholecystokinin, CCK1 Receptor (CCKA) (AID 2283285)
How it was run: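 Chemicals were first screened in duplicate at 25 uM, with those meeting threshold (e.g., 30% inhibition) retested in singleton concentration series to 50 uM maximum. Binding of radioligand to mouse pancreatic membranes was read after 2 h by filtration and scintillation counting.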

[6] = target: human Orphanin, Opioid Related Nociceptin Receptor 1 (ORL1), OPRL1 (gene 4987) (UniProt P41146); assay: NVS_GPCR_hORL1: NovaScreen (NVS) G Protein-Coupled Receptor Assay for human Orphanin, Opioid Related Nociceptin Receptor 1 (ORL1) (AID 2283283)
Protocol: NVS_GPCR_hORL1 is a biochemical, single-readout assay that uses extracted gene-proteins from HEK293 in a cell-free assay. Measurements were taken 1 hour after chemical dosing in a 48-well plate.NVS_GPCR_hORL1 is one of one assay component(s) measured or calculated from the NVS_GPCR_hORL1 assay. It is designed to make measurements of radioligand binding, a form of binding reporter, as detected with scintillation counting signals by Filter-based radiodetection technology.Data from the assay component NVS_GPCR_hORL1 was analyzed into 1 assay endpoint. This assay endpoint, NVS_GPCR_hORL1, was analyzed in the positive analysis fitting direction relative to DMSO as the negative control and baseline of activity. Using a type of binding reporter, loss-of-signal activity can be used to understand changes in the binding as they relate to the gene OPRL1. Furthermore, this assay endpoint can be referred to as a primary readout, because the performed assay has only produced 1 assay endpoint. To generalize the intended target to other relatable targets, this assay endpoint is annotated to the gpcr intended target family, where the subfamily is rhodopsin-like receptor.
Binding assays used specific radioligands (tritiated, iodinated) with non-radioactive competitive displacement ligands in agonist or antagonist protocols (as indicated) and various reference compounds and inhibitors to titrate specific binding to receptors and transporters. Most enzyme assays (CYPs, kinases, phosphatases, proteases, HDACs) used recombinant protein and specific substrates (fluorescence mostly, some colorimetric and radioactive) and inhibitors, followed by a biochemical separation of substrate and product. All assays for the biochemical HTS were initially run in duplicate at a single concentration (10 uM for CYP450 assays and 25 uM for all others). Assay-chemical combinations meeting a pre-defined threshold (e.g., 30% inhibition and other criteria defined below) were then run in singleton concentration-response format with maximum concentration of 20 uM for CYPs and 50 uM for all others. Each assay was run with positive and negative controls, and concurrent controls on every plate. The follow-up (secondary) screen tested active chemical-pairs in concentration series, as well as a few additional assays not tested in the primary screen, some selected negative inactives, and several cases re-run in the concentration series for confirmatory purposes.

[7] = target: human Purinergic Receptor P2Y, P2RY1 (gene 5028) (UniProt P47900); assay: NVS_GPCR_hPY2: NovaScreen (NVS) G Protein-Coupled Receptor Assay for human Purinergic Receptor P2Y (AID 2283281)
How it was run: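 Filtration scintillation readout of radioligand displacement on U937 extract, measured 1 h post-dosing. Single 25 uM duplicate screen, then singleton concentration series to 50 uM for chemicals passing threshold; DMSO as baseline.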

[8] = target: human Neuropeptide Receptor Y1 (NPY1), NPY1R (gene 4886) (UniProt P25929); assay: NVS_GPCR_hNPY1: NovaScreen (NVS) G Protein-Coupled Receptor Assay for human Neuropeptide Receptor Y1 (NPY1) (AID 2283276)
How it was run: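 Displacement of specific radioligand from NPY1 receptor of SK-N-MC origin, read by filtration and scintillation after 1 h. Compounds first tested at 25 uM in duplicate, then actives in concentration series; signal loss relative to DMSO.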

[9] = target: human Vasopressin 1A Receptor (V1A), AVPR1A (gene 552) (UniProt P37288); assay: NVS_GPCR_hV1A: NovaScreen (NVS) G Protein-Coupled Receptor Assay for human Vasopressin 1A Receptor (V1A) (AID 2283284)
How it was run: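 Single-concentration duplicate screen at 25 uM, with concentration-response follow-up (top 50 uM) for actives. The assay measured displacement of a radioligand from human platelet-derived receptor after 1.5 h, detected by filtration and scintillation counting.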

[10] = target: Neuropeptide Y receptor type 2 (Homo sapiens) (UniProt P49146); assay: NVS_GPCR_hNPY2: NovaScreen (NVS) G Protein-Coupled Receptor Assay for human Neuropeptide Receptor Y2 (NPY2) (AID 2283277)
How it was run: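 Chemicals were first tested in duplicate at 25 uM, then actives in singleton concentration series to 50 uM. Tracer binding to SK-N-MC-derived protein measured cell-free after 1 h via filter scintillation; signal loss relative to DMSO.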

Sequence of human Neuropeptide Receptor Y1 (NPY1), NPY1R (gene 4886) (P25929 whole entry, looked up): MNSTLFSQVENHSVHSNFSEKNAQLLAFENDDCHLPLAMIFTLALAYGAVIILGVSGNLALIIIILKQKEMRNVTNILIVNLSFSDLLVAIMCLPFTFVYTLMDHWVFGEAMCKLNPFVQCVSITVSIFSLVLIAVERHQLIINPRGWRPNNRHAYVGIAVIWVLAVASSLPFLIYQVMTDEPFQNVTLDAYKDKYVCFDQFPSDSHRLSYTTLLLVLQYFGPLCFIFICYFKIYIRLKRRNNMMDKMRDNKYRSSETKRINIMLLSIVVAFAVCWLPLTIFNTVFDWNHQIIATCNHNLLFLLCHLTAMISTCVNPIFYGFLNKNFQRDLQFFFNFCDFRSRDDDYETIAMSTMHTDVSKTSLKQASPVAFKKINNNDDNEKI
Sequence of mouse Cholecystokinin, CCK1 Receptor (CCKA), Cckar (gene 12425) (O08786 whole entry, looked up): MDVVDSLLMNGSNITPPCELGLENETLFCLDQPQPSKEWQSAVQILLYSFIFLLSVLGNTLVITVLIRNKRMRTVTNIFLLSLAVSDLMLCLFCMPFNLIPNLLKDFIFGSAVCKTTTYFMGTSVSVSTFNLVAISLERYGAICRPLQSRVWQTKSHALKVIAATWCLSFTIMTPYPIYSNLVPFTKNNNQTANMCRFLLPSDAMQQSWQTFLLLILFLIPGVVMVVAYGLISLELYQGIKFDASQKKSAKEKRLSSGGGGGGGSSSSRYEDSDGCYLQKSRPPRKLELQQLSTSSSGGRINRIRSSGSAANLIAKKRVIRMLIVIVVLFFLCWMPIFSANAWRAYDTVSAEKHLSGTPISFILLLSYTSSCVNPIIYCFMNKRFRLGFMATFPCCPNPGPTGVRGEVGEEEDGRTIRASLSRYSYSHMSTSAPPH
Sequence of human Thromboxane A2 Receptor (TXA2), TBXA2R (gene 6915) (P21731 whole entry, looked up): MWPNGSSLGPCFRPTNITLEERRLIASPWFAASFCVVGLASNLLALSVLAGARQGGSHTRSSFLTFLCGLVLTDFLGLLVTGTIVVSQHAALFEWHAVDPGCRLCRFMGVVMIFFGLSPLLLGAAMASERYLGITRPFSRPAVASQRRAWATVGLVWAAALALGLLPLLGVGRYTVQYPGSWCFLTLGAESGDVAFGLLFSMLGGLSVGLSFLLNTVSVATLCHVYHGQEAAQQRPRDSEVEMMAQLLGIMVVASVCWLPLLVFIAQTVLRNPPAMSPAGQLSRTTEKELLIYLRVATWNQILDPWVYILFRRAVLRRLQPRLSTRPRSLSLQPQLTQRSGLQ
Sequence of human Neurotensin Receptor (NTS), NTSR1 (gene 4923) (P30989 whole entry, looked up): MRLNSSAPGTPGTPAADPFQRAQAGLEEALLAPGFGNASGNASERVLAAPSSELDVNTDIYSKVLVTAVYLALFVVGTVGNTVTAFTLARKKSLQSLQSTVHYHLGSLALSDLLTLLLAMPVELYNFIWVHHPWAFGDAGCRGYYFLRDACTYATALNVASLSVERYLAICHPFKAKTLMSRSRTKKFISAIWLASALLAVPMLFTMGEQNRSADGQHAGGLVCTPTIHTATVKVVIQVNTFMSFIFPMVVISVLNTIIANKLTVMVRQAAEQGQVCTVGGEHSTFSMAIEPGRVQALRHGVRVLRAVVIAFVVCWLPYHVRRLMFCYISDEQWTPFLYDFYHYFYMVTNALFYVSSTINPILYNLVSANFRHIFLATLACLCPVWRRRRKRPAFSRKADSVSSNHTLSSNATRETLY
Sequence of human Purinergic Receptor P2Y, P2RY1 (gene 5028) (P47900 whole entry, looked up): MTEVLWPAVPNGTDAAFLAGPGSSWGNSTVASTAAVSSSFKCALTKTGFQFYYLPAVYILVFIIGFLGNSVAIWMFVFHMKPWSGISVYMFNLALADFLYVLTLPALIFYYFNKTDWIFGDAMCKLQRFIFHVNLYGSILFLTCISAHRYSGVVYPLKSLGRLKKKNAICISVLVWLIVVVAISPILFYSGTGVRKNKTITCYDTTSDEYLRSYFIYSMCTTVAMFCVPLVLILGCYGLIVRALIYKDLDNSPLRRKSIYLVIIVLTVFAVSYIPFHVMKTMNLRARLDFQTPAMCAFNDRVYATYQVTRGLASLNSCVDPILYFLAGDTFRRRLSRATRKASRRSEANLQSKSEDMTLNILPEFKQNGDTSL
Sequence of human Neurokinin, NK2 Receptor, TACR2 (gene 6865) (P21452 whole entry, looked up): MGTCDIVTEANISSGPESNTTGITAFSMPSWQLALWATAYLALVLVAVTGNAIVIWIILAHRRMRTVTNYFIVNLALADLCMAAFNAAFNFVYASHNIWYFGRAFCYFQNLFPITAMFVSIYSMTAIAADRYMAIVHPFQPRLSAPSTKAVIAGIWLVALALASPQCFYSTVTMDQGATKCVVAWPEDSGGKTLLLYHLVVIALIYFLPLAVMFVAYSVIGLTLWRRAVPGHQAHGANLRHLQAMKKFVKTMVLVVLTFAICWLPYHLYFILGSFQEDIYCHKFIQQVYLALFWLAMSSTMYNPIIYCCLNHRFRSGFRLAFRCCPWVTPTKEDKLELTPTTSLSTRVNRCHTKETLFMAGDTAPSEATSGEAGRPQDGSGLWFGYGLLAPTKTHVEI
Sequence of human Opioid Receptor Delta 1 (Opiate D1), OPRD1 (gene 4985) (P41143 whole entry, looked up): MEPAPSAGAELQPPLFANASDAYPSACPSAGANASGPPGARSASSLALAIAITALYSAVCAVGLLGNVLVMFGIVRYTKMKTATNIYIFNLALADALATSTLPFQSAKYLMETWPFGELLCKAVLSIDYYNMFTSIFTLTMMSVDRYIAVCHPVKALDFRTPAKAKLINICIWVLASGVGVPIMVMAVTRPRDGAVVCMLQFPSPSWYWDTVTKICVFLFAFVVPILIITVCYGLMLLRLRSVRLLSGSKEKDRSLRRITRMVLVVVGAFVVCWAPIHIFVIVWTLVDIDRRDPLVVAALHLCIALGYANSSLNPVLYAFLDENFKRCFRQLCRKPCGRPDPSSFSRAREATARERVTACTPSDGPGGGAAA
Sequence of human Orphanin, Opioid Related Nociceptin Receptor 1 (ORL1), OPRL1 (gene 4987) (P41146 whole entry, looked up): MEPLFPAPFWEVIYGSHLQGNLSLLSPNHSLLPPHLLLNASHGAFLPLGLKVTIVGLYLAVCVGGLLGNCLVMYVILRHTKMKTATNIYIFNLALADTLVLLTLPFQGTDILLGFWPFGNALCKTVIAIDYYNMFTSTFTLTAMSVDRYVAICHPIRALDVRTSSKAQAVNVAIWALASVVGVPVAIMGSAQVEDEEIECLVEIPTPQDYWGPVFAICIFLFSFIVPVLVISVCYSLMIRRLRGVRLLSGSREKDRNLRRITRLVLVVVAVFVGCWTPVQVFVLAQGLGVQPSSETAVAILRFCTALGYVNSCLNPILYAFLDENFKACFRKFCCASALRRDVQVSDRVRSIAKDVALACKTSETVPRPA
Sequence of human Vasopressin 1A Receptor (V1A), AVPR1A (gene 552) (P37288 whole entry, looked up): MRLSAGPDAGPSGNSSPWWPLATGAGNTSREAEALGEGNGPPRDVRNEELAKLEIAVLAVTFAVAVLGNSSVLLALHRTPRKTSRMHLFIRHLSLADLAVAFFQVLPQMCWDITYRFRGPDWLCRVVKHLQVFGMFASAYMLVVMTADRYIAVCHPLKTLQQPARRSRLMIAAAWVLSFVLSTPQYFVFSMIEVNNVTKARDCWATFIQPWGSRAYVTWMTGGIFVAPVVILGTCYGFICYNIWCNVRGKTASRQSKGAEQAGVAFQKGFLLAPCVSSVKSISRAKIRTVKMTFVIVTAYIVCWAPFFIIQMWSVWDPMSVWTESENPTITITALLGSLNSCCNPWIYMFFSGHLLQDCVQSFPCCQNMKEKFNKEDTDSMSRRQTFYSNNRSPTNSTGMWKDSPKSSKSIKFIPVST
Sequence of Neuropeptide Y receptor type 2 (Homo sapiens) (P49146 whole entry, looked up): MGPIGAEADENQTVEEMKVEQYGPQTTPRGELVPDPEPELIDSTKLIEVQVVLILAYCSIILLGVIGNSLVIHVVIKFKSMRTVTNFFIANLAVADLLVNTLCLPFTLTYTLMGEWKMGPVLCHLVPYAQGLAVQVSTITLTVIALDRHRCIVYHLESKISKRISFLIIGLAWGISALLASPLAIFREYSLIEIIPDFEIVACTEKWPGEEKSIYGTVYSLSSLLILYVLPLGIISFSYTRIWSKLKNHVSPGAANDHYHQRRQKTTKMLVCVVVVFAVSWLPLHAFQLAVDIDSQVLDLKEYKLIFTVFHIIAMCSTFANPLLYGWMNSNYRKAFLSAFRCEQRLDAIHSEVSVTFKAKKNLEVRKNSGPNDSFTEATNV

With `C/C=C/C=C/C(=O)O` the outcome [1] was “inactive”.

With `Cn1cnc2c1c(=O)[nH]c(=O)n2C` the outcome [2] was “inactive”.

In the case of `CCCCCCC(CCCCCCCCCCC(=O)OCC(COC(C)=O)OC(C)=O)OC(C)=O` (configuration not stated), the AC50 [3] is reported as 4.54 µM (active).

For `CN(C)CCCN1c2ccccc2Sc2ccc(Cl)cc21`, the AC50 [4] was 25 µM (active), the AC50 [1] was 14.5 µM (active) and the AC50 [5] was 21.8 µM (active).

With `O=C1OC(c2ccc(O)cc2)(c2ccc(O)cc2)c2ccccc21` the AC50 [2] was 6.64 µM (active) and the AC50 [3] was 0.454 µM (active).

In the case of `OCC(O)CO`, the outcome [2] is reported as “inactive”.

In the case of `C#CC(O)C(CC)CCCC` (configuration not stated), the outcome [6] is reported as “inactive”.

With `CCCCCCCCCCCCCCOS(=O)(=O)O` the AC50 [4] was 46.3 µM (active), the AC50 [2] was 8.07 µM (active) and the AC50 [7] was 10.3 µM (active). The AC50 [3] was 7.59 µM (active) and the AC50 [6] was 16.3 µM (active).

For `S=c1[nH]c2ccccc2s1`, the outcome [4] was “inactive”.

In the case of `CS(=O)(=O)c1ccc([C@@H](C[C@H]2CCC(=O)C2)C(=O)Nc2cnccn2)cc1Cl`, the outcome [7] is reported as “inactive”.

With `CN(C)C(=O)NC1(c2ccccc2)CCN(CCC[C@]2(c3ccc(Cl)c(Cl)c3)CCCN(C(=O)c3ccccc3)C2)CC1` the AC50 [4] was 0.164 µM (active) and the outcome [2] was “inactive”.

In the case of `CSc1ccc(Oc2ccc(S(N)(=O)=O)cc2CN(C)C)cc1C`, the AC50 [4] is reported as 6.33 µM (active) and the AC50 [2] is reported as 15 µM (active).

In the case of `Cc1cc(SC2=C(O)C[C@@](CCc3ccc(N)cc3)(C(C)C)OC2=O)c(C(C)(C)C)cc1CO`, the AC50 [3] is reported as 0.881 µM (active) and the outcome [5] is reported as “inactive”.

In the case of `O=Cc1ccccc1C=O`, the AC50 [8] is reported as 12.9 µM (active), the AC50 [3] is reported as 16.7 µM (active) and the AC50 [6] is reported as 25 µM (active).

For `COc1ccc(OC(F)(F)F)cc1CN[C@H]1CCCN[C@H]1c1ccccc1`, the AC50 [4] was 13.5 µM (active).

With `CCCCOC(=O)CCCCC(=O)OCCCC` the outcome [1] was “inactive”.

In the case of `CCC(C)N(C)C(=O)c1cc2ccccc2c(-c2ccccc2Cl)n1` (configuration not stated), the AC50 [4] is reported as 15.9 µM (active), the AC50 [3] is reported as 1 µM (active) and the outcome [9] is reported as “inactive”. The AC50 [5] was 10.8 µM (active).

With `Nc1nc(=S)c2[nH]cnc2[nH]1` the AC50 [4] was 44.4 µM (active).

`Oc1ccc(O)cc1` was tested, and the AC50 [8] was 10.8 µM (active), the outcome [4] was “inactive” and the outcome [9] was “inactive”.

In the case of `CC(COCC(C)OC(=O)c1ccccc1)OC(=O)c1ccccc1` (configuration not stated), the outcome [7] is reported as “inactive”.

With `CO[C@@H]1COCC[C@@H]1N[C@@H]1CC[C@@](C(=O)N2CCc3ncc(C(F)(F)F)cc3C2)(C(C)C)C1` the outcome [9] was “inactive”.

For `CCc1cc(C2=C(C(=O)O)N(c3ccccc3C(F)(F)F)S(=O)(=O)c3ccccc32)cc2c1OCO2`, the AC50 [4] was 25 µM (active), the AC50 [3] was 3.08 µM (active) and the AC50 [5] was 16.6 µM (active).

`CN(C)C(=O)NC1(c2ccccc2)CCN(CC[C@@]2(c3ccc(F)c(F)c3)CN(C(=O)c3ccccc3)CCO2)CC1` was tested, and the AC50 [4] was 0.00564 µM (active) and the AC50 [5] was 12.8 µM (active).

In the case of `CCN(CC)CCOc1ccc(C(=C(Cl)c2ccccc2)c2ccccc2)cc1`, the AC50 [8] is reported as 31.8 µM (active), the AC50 [4] is reported as 9.71 µM (active) and the outcome [1] is reported as “inactive”. The AC50 [2] was 9.7 µM (active), the AC50 [6] was 28.9 µM (active) and 7.41 µM (active) and 31.3 µM (active) and the AC50 [5] was 21.4 µM (active).

In the case of `O=C(NS(=O)(=O)/C=C/c1cccs1)c1ccc(F)cc1Br`, the AC50 [5] is reported as 22.6 µM (active).

In the case of `O=C(N[C@@H](c1ccccc1)[C@@H]1CCCCN1)c1cccc(C(F)(F)F)c1Cl`, the AC50 [4] is reported as 17.8 µM (active).

With `O=C1CCCCC1` the outcome [10] was “inactive”.
